Records with an inconclusive call do not appear. The source made the active and inactive calls. The call rests on the fitted dose curve; in most records, active means well fitted cell-killing curve with a large enough effect; inconclusive means small, poorly fitted or top-dose-only effect; inactive means flat fitted curve, though single readings scatter.
assay: Cell Viability - LYMP2-007 (AID 979); settings: LYMP2-007 lymphoblastoid cell viability; series mostly up to 92.2 µM; activity change, negative = cytotoxicity: at the top concentration;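 further: cells exposed to compound for 24 h before reading; 0% = DMSO only and the negative end = 92 µM tetraoctylammonium bromide; nearly all actives have a fitted effect of over 60% in size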
Description: NIH Chemical Genomics Center [NCGC]
NIH Molecular Libraries Screening Centers Network [MLSCN]
National Institutes of Environmental Health Sciences [NIEHS]
National Toxicology Program [NTP]
We have developed a 1536-well cell-based assay for quantitative high throughput screening (qHTS) against a number of cell lines to determine in vitro cytotoxicity of small molecules. This particular assay uses a human lymphoblastoid cell line (LYMP2-007) purchased from Coriell Institute for Medical Research.
NCGC Assay Protocol Summary:
The CellTiter-Glo luminescent cell viability assay (Promega) is a homogeneous method to measure the number of viable cells in culture. The end point readout of this assay is based on quantitation of intracellular ATP, an indicator of metabolic activity, using the luciferase reaction. Luciferase catalyzes the oxidation of beetle Luciferin to oxyluciferin and light in the presence of ATP. The luminescent signal is proportional to amount of ATP present.
Using the CellTiter-Glo luminescent cell viability assay, the amount of cellular ATP was measured in the lymphoblastoid cell line with complete culture medium following compound treatment for 24 hours. The assay was performed in opaque white Kalypsys 1536-well plates. In the screen, tetraoctylammonium bromide was used as positive control. Library compounds were measured for their ability to cause acute toxicity in the cell line, as reflected by a decrease in intracellular ATP levels, in a concentration-dependent manner. […] AC50 values were determined from concentration-response data modeled with the standard Hill equation.
qHTS protocol for CellTiter Glo lymphoblastoid cellular assay
[Step] [Parameter] [Value] [Description]
1. Reagent; 5 uL; 2500 lymphoblastoid cells/well
2. Time; 5 hr; 37 C incubation
4. Controls; 23 nL; Tetraoctylammonium bromide 6.4pM to 92 uM
5. Time; 24 hr; 37 C incubation
6. Reagent; 5 uL; CellTiter Glo reagent
7. Time; 30 min; Room Temperature
8. Detection; Luminescence; Viewlux plate reader
Keywords: cell viability, cytotoxicity, lymphoblastoid cell line, luminescence, NTPHTS, NTPHTS_NCGC, NIEHS, DSSTox, MLSMR, MLSCN, NIH Roadmap, qHTS, NCGC

SMILES | activity change, negative = cytotoxicity
ICCc1ccccc1 | -11.7% (inactive)
C=CC(=O)OCCCC | -7.88% (inactive)
O=C(Cl)c1c(Cl)cccc1Cl | -2.57% (inactive)
C1CCCC1 | -4.32% (inactive)
N#CCc1ccccc1[N+](=O)[O-] | -1.3% (inactive)
O=C1CCCCC1 | -10.6% (inactive)
OC/C(Br)=C(\Br)CO | -5.82% (inactive)
Cc1ccc(C)cc1 | 0.305% (inactive)
Nc1ccc(Cl)cc1[N+](=O)[O-] | -6.42% (inactive)
C/C=C(/C)C#N | -1.96% (inactive)
CCOCC(=O)O | -4.01% (inactive)
C=C(C)C(=O)OCCCCCCCCCC | -4.94% (inactive)
Cc1cc(C2(c3cc(C)c(O)cc3C)OS(=O)(=O)c3ccccc32)c(C)cc1O | -6.05% (inactive)
Clc1cc(Cl)cc(Cl)c1 | 12.5% (inactive)
CC/C=C1/OC(=O)c2ccccc21 | -2.58% (inactive)
Cc1ccc(C#N)cc1 | -1.99% (inactive)
CC(N)CN (stereo not given) | -1.64% (inactive)
COc1ccc(OC)cc1 | -5.32% (inactive)
Cc1cc(C(=O)O)ccc1[N+](=O)[O-] | -6.72% (inactive)
O=C(O)c1cccc([N+](=O)[O-])c1 | -10.3% (inactive)

SMILES | activity change, negative = cytotoxicity
c1ccc2c(c1)Oc1ccccc1S2 | -5.56% (inactive)
CCOC(C)(C)C | 12.6% (inactive)
C=CCCC | 0.404% (inactive)
CC(=O)c1cc(C)oc1C | -0.0261% (inactive)
CC(C)=CCl | 5.73% (inactive)
O=c1[nH][nH]c(=O)c2cc([N+](=O)[O-])ccc12 | 1.69% (inactive)
Cc1ccccc1C(=O)O | 8% (inactive)
Nc1cc(S(=O)(=O)O)ccc1O | -0.928% (inactive)
CC(C)=CCC/C(C)=C/C=O | 6.32% (inactive)
OC(CCl)CCl | -3.47% (inactive)
CCCCC(CC)CO (stereo not given) | -5.02% (inactive)
Cc1ccc2cccnc2c1 | 0.14% (inactive)
CC#N | 7.42% (inactive)
Nc1nc(CC(=O)O)cs1 | -0.431% (inactive)
C=CCOC(=O)COCCC(C)C | -5.37% (inactive)
Cc1cc(C)cc(O)c1 | -4.78% (inactive)
O=C1OC(=O)c2c(Br)c(Br)c(Br)c(Br)c21 | 4.2% (inactive)
C=C(C)C(=O)OCCCCCC | -0.778% (inactive)
NC(=O)c1cccc([N+](=O)[O-])c1 | 2.33% (inactive)
Cc1cc(C)cc(N)c1 | -4.42% (inactive)

Source: PubChem BioAssay (NCATS)
